Screen size: about 53,000 sequences; about 3,700 (7%) were called active.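 Rule for the calls: active = gene knockdowns whose robust z-score for IL-1 alpha signal is at least 2 or at most -2, so actives lie on both sides; inactive = the rest.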 Many of the other results were omitted from the sample, so actives are more common in it than they were.
Assay: Components of the Cytosolic LPS Sensing Pathway: Gene Identification via Genome-wide siRNA Screen;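 note: robust z of the log signal after scaling to non-targeting control siRNA wells of the plate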
Conditions: RAW264.7 macrophages, IL-1a HTRF, actives lie on both sides, screened at 100 nM (by protocol), cells primed 5 h with Pam3CSK4 first
Method in brief: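 Knockdown: 100 nM siRNA, 48h, RAW264.7. Stimulation: Pam3CSK4 5 h, then LipidA via TransIT-TKO 24 h. Output: supernatant IL-1a HTRF, negative-control-normalized, log robust z-score; viability by CellTiter-Glo.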

Row | Sequence | z-score
1 | GGAGACGAGAGGAUCCUCUTT against Chga | -1.56 (inactive)
2 | GCAACUGAACCUUCUGCUATT against Morn2 | -1.7 (inactive)
3 | GCAUACCUAUUCACGUACGTT against Slc7a4 | -0.475 (inactive)
4 | GGCUCUUAGAAAAAUGUUATT against Olfr1156 | -0.816 (inactive)
5 | GCUGCACGUGAUCAUGGAUTT against Accs | 0.852 (inactive)
6 | GGCGUGUAUCUAUACACACTT against Glp1r | 3.1 (active)
7 | GCCUAACUAUGAAACUUCGTT against Ppp1r11 | 0.754 (inactive)
8 | CGGGCUGGAAGAAAUCUCUTT against Rhox3a | 0.771 (inactive)
9 | GCUCUUGGGAUGGACGAUATT against Hmgcs1 | 4.73 (active)
10 | GGGCAUCUUGUAUAUCUGGTT against Spata33 | 0.363 (inactive)
11 | GGUGAAAAGUCCUGCCAAGTT against Nefh | 0.408 (inactive)
12 | GGGCAAAGGAAAUGGAAUCTT against Eif5 | 2.33 (active)
13 | GCCUGGUUACAGCAUUAACTT against Rimkla | -1.75 (inactive)
14 | GGAAGAAUUUAAGAAGUUCTT against Pdia3 | 1.24 (inactive)
15 | GGCAGAACACAGUUCGAUCTT against Tbcb | 0.165 (inactive)
16 | GGAACCAUGAAAUAAAUGUTT against Acad8 | 0.684 (inactive)
17 | GCUCUUCUCAAGUAUGACGTT against Chrna6 | 0.717 (inactive)
18 | CCGAUGAUCAGAGAAACAGTT against Prkar2b | -1.25 (inactive)
19 | GGCAGAAGUGGAAAAACAATT against Tmco1 | -0.417 (inactive)
20 | CCGUACAUCGAGAAAUACATT against Hal | 2.36 (active)
21 | GGCAACUUGGGAGUUUCACTT against Kcnab1 | 1.41 (inactive)
22 | GCAGUUCAUGUCCUGAAUATT against Olfr308 | -1.49 (inactive)

Row | Sequence | z-score
23 | GCCAUGACCAUCUUUCUCUTT against Olfr1413 | -3.03 (active)
24 | GGAGAGGUGGUAUUGUUGGTT against Olfr1297 | 0.29 (inactive)
25 | GGAUGAAGAUGGAGACAUGTT against Lmx1b | -2.58 (active)
26 | CCUAAAAGACUUUGGAGACTT against Arg2 | -1.09 (inactive)
27 | CCGCCUCUUACCGAAGUUCTT against Mettl4 | 3.04 (active)
28 | GGUGGAAUGAGGAAACAACTT against Cck | -0.945 (inactive)
29 | GGUAAACAUGUCUAUGACUTT against Fpr-rs7 | -2.09 (active)
30 | GCCAGUCAUUCAGUAAAGUTT against Mysm1 | -1.15 (inactive)
31 | UGGCUGAUAUGAAGGUCUGTT against Krtap31-2 | 0.154 (inactive)
32 | GGAAAGGCUGUUUCCUACCTT against Atox1 | 1.05 (inactive)
33 | CCAUCCUCCUACUCGUUAGTT against Vmn1r233 | 2.03 (active)
34 | CCAUUGGAUUGGAACUGGATT against Dhx57 | -0.288 (inactive)
35 | CCAUCUUGACAUCUCGUGUTT against Olfr592 | -1.9 (inactive)
36 | GCCUAUUGGCCUGAUAUGUTT against Gpr141b | 0.173 (inactive)
37 | GGUAAGUGGAGGUAUUCUUTT against Egln1 | 2.28 (active)
38 | AAACCAUACUUGAAAGAAATT against Olfr943 | -0.36 (inactive)
39 | GGAUCAAUUGGCACUAGACTT against Zfp787 | -1.31 (inactive)
40 | CGAUUCCUUUGUAACGAAATT against Aldh5a1 | 1.04 (inactive)
41 | GGGAUCGUCCAGAUCUAAUTT against Apobec3 | -0.982 (inactive)
42 | GGUGUACAACUCCUAUAGGTT against P2ry13 | 0.24 (inactive)
43 | GCUAACCAGUGAUCCUACATT against Olfr846 | 0.471 (inactive)
44 | GCCUCGAUCUGAUCUAGAGTT against Dbx2 | 0.291 (inactive)

Row | Sequence | z-score
45 | CGACAUGUAAAACUAUUGUTT against Cd300e | 0.864 (inactive)
46 | GGCUUACUUGAAGCAUUUATT against Plcb4 | 2.13 (active)
47 | GCACUUGACAAGCAACAGUTT against Jup | -2.3 (active)
48 | GCUGAAAGUAUUCAUGUAATT against Sec13 | -1.6 (inactive)
49 | GGAACUUCUCAAAAGGCUGTT against Tspoap1 | -0.0418 (inactive)
50 | GGAAGGACAACACUGCACCTT against Cd40 | 2.44 (active)
51 | GCUCAUCUUAUCCUCUAAGTT against Cts7 | 0.391 (inactive)
52 | GGCUCUGGCCAUAUUUUGGTT against Olfr549 | -1.44 (inactive)
53 | GGUCAAAAUAGAAGGAGUATT against Klhl4 | 0.124 (inactive)
54 | GGGCACUCAAGUGUAUGUCTT against Hpx | 0.224 (inactive)
55 | GGCUACUGUAAGAUUUCUATT against Mgat4f | 1.98 (inactive)
56 | GGUACCCACUAGAGGAUCATT against Madd | -2.61 (active)
57 | GCUCAGUAAUCGCUGUCUATT against Olfr91 | -0.62 (inactive)
58 | CCCUAAUGAAUGGUCUCAUTT against Tmem74 | -0.176 (inactive)
59 | GGAUCGUGAGCUUCUAUUATT against Gask1a | 0.434 (inactive)
60 | GGACUUCACCAUCCACGAATT against Pgap2 | 0.622 (inactive)
61 | GCCUGAUACCUUGAAGGAATT against Qpctl | -0.382 (inactive)
62 | GGUGUACGAGAUCCAGGACTT against Eif3l | -0.699 (inactive)
63 | GCCAGAGCUAGUUGAAUCCTT against Rce1 | 1.14 (inactive)
64 | GGAAACACCUUUGAGGCUCTT against Kndc1 | -1.88 (inactive)
65 | GGUCAGAAGUUAAUUUAUGTT against Rad23b | -0.413 (inactive)
66 | GGACAUAAAACUUUUCAGUTT against Foxf2 | 1.02 (inactive)

Row | Sequence | z-score
67 | GCUCAACAAGGAUACGGUGTT against Tnfrsf11a | 0.704 (inactive)
68 | GGGCCACAUGUGUUCACUATT against Shisa5 | -2.35 (active)
69 | GGGACUGGAUUUCUGUAUUTT against Derl1 | -0.694 (inactive)
70 | CGUACCAUGGUCAAGACGUTT against Tpcn1 | 0.692 (inactive)
71 | GGAACACAUUACCUCAAUUTT against Lipt2 | -0.705 (inactive)
72 | GGAAUGCAGAAAUGAAAAATT against Olfr1234 | -0.909 (inactive)
73 | GGUAUGCAACCUUGCCUUUTT against Coa3 | 0.945 (inactive)
74 | GGACGCAAGUACAAAUUUATT against Tnxb | 1.13 (inactive)
75 | CCCGAUGAAGUGUUUUUAGTT against Oosp1 | -0.753 (inactive)
76 | GGAUGUUAAAAUUGCCCUGTT against Olfr911-ps1 | 0.896 (inactive)
77 | GGAAAACAUUAAGAAGGGCTT against Ccn2 | 3.41 (active)
78 | GCUCUUGCUACUUUUUUCUTT against Olfr823 | -0.108 (inactive)
79 | GCACUUCUUUGUGCAAAGCTT against Shfl | -0.311 (inactive)
80 | CGUAUUGCCUUAGUGUAUGTT against Olfr433 | -2.7 (active)
81 | GGAACUGCUUACGAAAUACTT against Lama4 | -2.33 (active)
82 | GGCUAUCUACCAUUAUAUGTT against Ifit2 | -0.607 (inactive)
83 | GGAAAUAGUACAGAAACCATT against Mcph1 | -2.44 (active)
84 | GGGAACAAGACAACACAGCTT against Adam11 | 2.03 (active)
85 | GGCUGAUGGAAAUCCUUAATT against Ctif | 0.0158 (inactive)
86 | GGUAAUAAGUCCCAUUUUCTT against Prpmp5 | 0.817 (inactive)
87 | GGACAAGUCGAAGAGUGAGTT against Ing1 | -2.26 (active)
88 | GGCAAAUGUAGACAUGUAUTT against Defb44-ps | -0.0483 (inactive)

Row | Sequence | z-score
89 | GCAGGUGAAAAGCAAUCCUTT against Prss27 | 1.03 (inactive)
90 | GCGUACGUUCUCCUAACAUTT against Hbs1l | -1.9 (inactive)
91 | GGGAAGAGAAAACUGGACUTT against Xrcc1 | 3.01 (active)
92 | GCCUCUAUUCUACACCACATT against Gpr137 | -2.1 (active)
93 | GCUGAAGAGGCGCAUACAUTT against 2610318N02Rik | 3.07 (active)
94 | CCUAUCAUAACGGUGAUAATT against Ddb1 | -0.423 (inactive)
95 | GGACGAGAAUCAAGAGCAGTT against Cdkn1c | -0.0249 (inactive)
96 | GGGCCUGAUCUACCUGUUUTT against Slc6a18 | 0.255 (inactive)
97 | CCUAGAGCCGUGUGCAUACTT against Plp2 | 0.891 (inactive)
98 | GGUGUGAGUGUCGGAAUCUTT against Islr2 | 0.138 (inactive)
99 | GGUAGCAGACAGCUACCCUTT against Tnfsf15 | 0.405 (inactive)
100 | GCCCAGUCAAGACUAUUCGTT against Csnk2b | 1.58 (inactive)
101 | GGGUUUAUGGGCAUGUCCCTT against Adipor2 | -0.964 (inactive)
102 | GGGACUUUGGGCUAAAUAGTT against Tspan1 | -1.32 (inactive)
103 | CGAUGCUGUUCUUCAAUGUTT against Krt222 | 1.23 (inactive)
104 | CCAGAAAUUGACAAAAAGUTT against Etfa | 0.492 (inactive)
105 | GGAAGUGCUUUGAAGAAGATT against Strip2 | 1.21 (inactive)
106 | GGAAGACCUUCUUAAACACTT against Prokr2 | 1.26 (inactive)
107 | GCAGAUCGUGCGGAUCUUGTT against Bcdin3d | 2.1 (active)
108 | GCGACGGAAGUCUUUAUUATT against Nostrin | -0.163 (inactive)
109 | GGAUGGGAAGACUACCCGATT against Camta2 | -2.62 (active)

Source: PubChem BioAssay AID1508600 (Functional Genomics Laboratory (NCATS/FGL), 2020)
